Screens from PubChem.
The entries come from a sample that favours hits as a whole.
Dicer inh: blocks human Dicer maturation of pre-miR-21 | Q9UPY3 | 6% of 47,000 active | cat-ELCCA pre-miR-21 Dicer processing, chemiluminescence; active compounds read high | z-score at 25 µM; in the data active = z-score above about 3, passing the limit was not always enough;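 also: plate controls were vehicle for no effect and no enzyme for full effect; higher signal means more uncleaved substrate so more Dicer inhibition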
* = called active by the depositor.

SMILES	Dicer inh
CCC(=NCc1ccc(C#N)cc1)c1ccccc1O	1.97
COC(=O)c1noc(-c2ccc(F)cc2)n1	-0.21
CC(=O)/C(=C\Nc1ccccc1O)c1nnnn1-c1ccccc1	23.2
Cc1ccc(S(=O)(=O)n2c(=O)oc3cc(Cl)ccc32)cc1	16.1*
CCN1CCN(Cc2ccc3cccnc3c2O)CC1	-1.24
CCN1C(=O)C2(/C(=C(/O)c3ccc(OC)c(C)c3)C(=O)C(=O)N2CCCN(C)C)c2ccccc21 (centres undefined)	-0.67
CCSc1nnc2c(n1)OC(CC)=Nc1ccccc1-2	-1.21
COCCCNC(=S)NNC(=S)Nc1ccccc1	3.59*
O=C(O)c1ccc(N2C(=O)CCC2=O)cc1	4.83*
N[C@@H](CC(=O)OCc1ccccc1)C(=O)OCc1ccccc1	0.55
O=C(CSc1ncc(-c2ccc(Cl)cc2)o1)Nc1cc(Cl)cc(Cl)c1	0.47
c1ccc(Nc2nnc(-c3cccc4ccccc34)o2)cc1	0.59
Fc1cccc(NC(=S)NNc2ccccc2)c1	5.92*
Cc1cc(C)c(NS(=O)(=O)c2ccc3c(c2)n(C)c(=O)n3C)c(C)c1	-0.69
CC(c1ccccc1)n1c(SCC(=O)N2CCOCC2)n[nH]c1=O (centres undefined)	13*
COCc1ccc2oc(C(=O)O)cc2c1	-0.35
O=C(O)CCC(CCC(=O)O)C(=O)O	0.23
Nc1ccccc1SCc1cc(Cl)cc2c1OCOC2	0.81
COc1ccc(-c2nn3c(-c4ccccc4)nnc3s2)cc1	-0.84
Cc1cc(NS(=O)(=O)c2ccc(Cl)cc2)no1	0.21
CCOC(=O)c1nc(C)sc1-c1ccnn1S(=O)(=O)c1ccc(Cl)cc1Cl	-0.68
O=C1CC(c2ccco2)Cc2c1cnn2-c1nc2ccccc2s1 (centres undefined)	-1.03
NS(=O)(=O)c1ccc(CNS(=O)(=O)Cc2ccccc2)cc1	-0.27
O=C(C1Sc2nnc(-c3ccccc3)n2NC1c1ccccc1)N1CCCC1 (centres undefined)	-0.08
Clc1ccccc1CSc1nnnn1-c1ccccc1	0.72
SMILES	Dicer inh
CCOC(=O)c1cc2nc3sccn3c2s1	-0.99
CCOC(=O)CN(C(=O)COc1nc(-c2ccccc2)cc(C)c1C#N)c1cccc(OC)c1	0.12
O=C(NC(CO)C(=O)O)c1ccccc1 (centres undefined)	2.07
CCCCC1(CNc2ccc(C)c([N+](=O)[O-])c2)C(=O)N(c2ccccc2)N(c2ccccc2)C1=O	2.22
CSc1sc(C(=O)Nc2ccccc2Cl)c2c1S(=O)(=O)N(C)c1ccccc1-2	0.05
CCC(C)N1CC23C=CC(O2)C(C(=O)O)C3C1=O (centres undefined)	0.67
COCCN1C(=O)C(=O)/C(=C(\O)c2ccc(OC)c(C)c2)C12C(=O)N(C)c1ccccc12 (centres undefined)	3.23*
COc1cccc(NC(=O)Nc2ccc(Oc3c(Cl)cccc3Cl)nc2)c1	-0.35
CCOC(=O)C1CCCN(S(=O)(=O)c2c(C)noc2C)C1 (centres undefined)	-4.56
CCOC(=O)C(=CNc1cscc1C)C(=O)OCC	-2.02
COc1ccc(NC(=O)c2cnn3c2NC(c2cccs2)CC3C(F)(F)F)cc1OC (centres undefined)	1.39
CC(C(=O)O)c1ccc2c(c1)[nH]c1ccc(Cl)cc12 (centres undefined)	-0.21
CCOc1ccc(/C(O)=C2\C(=O)C(=O)N(Cc3cccnc3)C2c2ccc(C(C)(C)C)cc2)cc1 (centres undefined)	0.55
C#CCN1C(=O)C(O)(CC(=O)c2cc(C)ccc2C)c2ccccc21 (centres undefined)	1.08
CCOc1ccc(/C(O)=C2\C(=O)C(=O)N(c3nnc(C)s3)C2c2ccc(OC)cc2)cc1 (centres undefined)	1.44
CC1(C)CC(=O)C2=C(C1)Nc1ccccc1NC2c1cccc(Br)c1 (centres undefined)	3.54*
O=C(C1=NNCC1c1ccccc1)c1ccccc1 (centres undefined)	-0.12
COc1ccccc1C1C(C#N)=C(N)Oc2n[nH]c(C)c21 (centres undefined)	-6.06
N#Cc1nc(COc2ccc(F)cc2)oc1NCc1cccnc1	1.47
COc1ccc(/C=C2\CN(C)C/C(=C\c3ccc(OC)cc3)C2=O)cc1	-0.55
CCOC(=O)c1cnc2ccc(OC)cc2c1Cl	-0.1
Cc1cc2c(cc1C)NC(=O)c1ccccc1C(c1ccccc1)=N2	3.09*
COc1cc(-n2c(SCC(=O)c3ccccc3)nc3ccccc3c2=O)c(OC)cc1Cl	-0.01
O=C1/C(=C\c2ccc(Cl)c(Cl)c2)SC(=S)N1c1ccc(F)c(F)c1	0.62
CC(C)(C)OC(=O)NC(COCc1ccccc1)C(=O)NCc1ccccc1 (centres undefined)	-0.87
SMILES	Dicer inh
CSc1nc(C)nc(N/C=C(\C#N)C(=O)c2ccco2)n1	-0.44
COc1ccc(O)c(C2=NN3C(C2)c2ccccc2OC3c2cc(OC)ccc2OC)c1 (centres undefined)	1.7
CCCS(=O)(=O)c1c(S(=O)(=O)CCC)c2ccccn2c1C(=O)c1ccc(F)cc1	5.04*
c1ccc2c(CC3=NCCN3)cccc2c1	2.72
Cn1c(SCc2nc(-c3ccccc3)no2)nnc1-c1cccs1	3.08*
COc1ccc(CCN2C(=O)C(Oc3ccccc3)C2c2ccc3c(c2)OCO3)cc1 (centres undefined)	3.39*
CCOC(=O)c1sc2nc(C)cc(C)c2c1N(C(C)=O)C(C)=O	3.36*
Cc1c(NC(=O)OCc2ccccc2)c(=O)n(-c2ccccc2)n1C	-0.02
CCOC(=O)C(C)c1ccc2cc(OC)ccc2c1 (centres undefined)	4.56*
O=C1c2cccc3cccc(c23)C(=O)N1CCCCO	1.35
COC(=O)CSc1cc(C)nc(NC(C)=O)n1	0.03
NC(=Nc1ccccc1)SCc1ccc([N+](=O)[O-])cc1	-1.44
COc1ccc(C2CC(=O)C3=C(C2)NC(C)=C(C#N)C3c2ccc(F)cc2)cc1 (centres undefined)	4.52*
CCOc1cc(C2C(C(=O)OCCOc3ccccc3)=C(C)NC3=C2C(=O)CC(C)(C)C3)ccc1O (centres undefined)	1.15
Cc1cc(C)c2c(=O)[nH]c(SCC(=O)N3CCCCC3)nc2n1	5.78*
O/N=C/c1c(-c2ccccc2Cl)[nH]c2ccccc12	1.66
O=C(CSc1nc(-c2ccccc2)cc(=O)[nH]1)c1ccc(Cl)s1	0.07
OC1(c2ccc(F)cc2)Cc2ccccc2C2=NCCN21 (centres undefined)	5.64*
O=c1c2c(nc(NCCCO)n1-c1ccccc1)-c1ccccc1CC21CCCCC1	4.32*
Cc1cc(C)c2c(c1)-c1cc(C)nn1C(c1ccc(N3CCOCC3)cc1)N2 (centres undefined)	-1.64
S=C(NCc1csc2ccccc12)c1ccccc1	-1.4
O=C1CSC(=S)N1c1ccc(F)c(F)c1	1.82
COc1ccc2nc(C3C(=O)c4ccccc4C3=O)cc(Cl)c2c1	6.49*
Cc1ccc(Cn2c(-c3nonc3N)nc3ccccc32)cc1	-0.74
CSC1=NC(C)(C)CCC12C=CC(=O)C=C2	3.16*
SMILES	Dicer inh
CNC(=S)N/N=C/c1c(O)ccc2ccccc12	0.57
CC(C)CC(NC(=O)Cc1ccsc1)C(=O)NN (centres undefined)	-2.81
COc1cc(S(=O)(=O)n2ccnc2C(C)C)c(OC)cc1Cl	0.79
COc1ccc(OC)c([N+](=O)[O-])c1N1CCOCC1	-0.37
O=C(O)/C=C/C(=O)NCCNc1ccc(C(F)(F)F)cn1	-0.93
CC(C)(C)NCC(O)c1ccc(O)c(CO)c1 (centres undefined)	0.74
Cc1nn2c(-c3ccco3)ccnc2c1-c1ccc(Br)cc1	1.47
